Source: PubChem BioAssay AID1347416 (National Center for Advancing Translational Sciences (NCATS), 2020)
Among all 4,100 compounds or so, about 1,600 (39%) were called active. Roughly 25% stayed inconclusive and do not appear here. Calls come from the whole dose curve; as a rule, active = well fitted inhibition curve with a large enough effect; inconclusive = small, poorly fitted or top-dose-only effect; inactive = no such curve, though single readings can be large or run the other way. The list shows a part of the results.

Assay: qHTS Validation assay for Inhibitors of Plasmodium falciparum Dd2 growth in vitro; note: nearly all actives have a fitted effect of over 70% in size
Conditions: P. falciparum Dd2 in RBCs, SYBR Green growth, 72 h; series mostly up to 28.7 µM; activity change, negative = inhibition: at the top concentration
In short: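 P. falciparum Dd2-infected red blood cells (2.5% hematocrit, 0.3% parasitemia) grown 72 h at 37 °C under 5% O2 with compounds in a titration, 29 uM to 0.5 nM final. Growth read as SYBR Green-1 fluorescence after ~16 h lysis; artesunate 300 nM as positive control.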
% is set by controls: 0 for no effect and ±100 for the full control effect; potency is the fitted concentration of half-maximal effect.

SMILES | activity change, negative = inhibition | Potency
N=c1c2c(n(Cc3ccc(F)cc3)c3c1CCC3)CCC2 | – | 3.35 µM (active)
COc1cncc(Nc2cnc3ccc(-c4ccc(F)cc4)nn23)c1 | – | 3.06 µM (active)
CC(C)(C)c1ccc(C(=O)Nc2ccc(-c3nc4cc(Cl)ccc4o3)cc2)cc1 | 9.61% (inactive) | –
Cc1ccc([S+](=O)([O-])N2CCC3(CCN(Cc4cccs4)c4ccccc4O3)CC2)cc1 | – | 18.8 µM (active)
c1ccc(CCNc2nc(-c3ccccn3)nc3ccccc23)cc1 | – | 4.73 µM (active)
O=C(c1cc(F)ccc1F)N1CC(c2nnc(-c3ccncc3)o2)C2(CCOCC2)C1 (stereo unspecified) | 59.8% (inactive) | –
Oc1cc(Nc2ccccc2)cc2cccnc12 | – | 6.68 µM (active)
C=CCOC(=O)C1=C[C@@H](c2ccc(C(F)(F)F)cc2)[C@H](CCCO)[C@@H](OCC)O1 | – | 7.5 µM (active)
CCc1cc(=O)n(CC(=O)Nc2ccccc2OC)c(-c2ccccc2)n1 | -27.4% (inactive) | –
O=C(N/N=C/c1ccc(OCc2ccccc2)cc1)c1ccco1 | – | 13.3 µM (active)
COc1ccc(C(=O)N2CCC(n3c(C)cnc3-c3ccccc3)CC2)c(OC)c1 | -11.3% (inactive) | –
CCc1noc(-c2cn(C3CCN(C(=O)Cc4cccc(OC)c4)CC3)nn2)n1 | -1.95% (inactive) | –
CCOC(=O)c1ccccc1NC(=O)C(C)Oc1ccccc1 (stereo unspecified) | – | 10.6 µM (active)
CCOC(=O)c1cccc(NC(=O)CCn2c(-c3ccc(F)cc3)cc(C(=O)OCC)c2C)c1 | – | 0.075 µM (active)
COc1ccccc1Cn1cc(C(=O)c2ccc(C)cc2)c(=O)c2cc(C)ccc21 | -9.93% (inactive) | –
CC(C)NC(=O)N1Cc2[nH]cnc2C[C@H]1C(=O)NCc1ccc(Cl)cc1 | 13.3% [at 43.1 µM] (inactive) | –
CCN(CC)CCNC(=O)c1c(O)c2cccc3c2n(c1=O)CCC3 | – | 10.6 µM (active)
CS(=O)(=O)N1CCC(C2CCN(C(=O)Cc3ccc(Cl)cc3)C2)CC1 (stereo unspecified) | -3.31% (inactive) | –
O=C(c1nnc(COc2ccc(OC(F)(F)F)cc2)n1-c1ccccc1)N1CCC[C@@H]1C(c1ccccc1)c1ccccc1 | – | 8.41 µM (active)
CCCCCCSc1ccc([C@H]2N[C@@](Cc3ccccc3)(C(=O)OC)[C@H]3C(=O)N(CC)C(=O)[C@@H]23)cc1 | – | 3.35 µM (active)
O=C(Nc1ccc(F)cc1)N1CCOc2ccc(CN3CCc4ccccc4C3)cc2C1 | – | 8.41 µM (active)

SMILES | activity change, negative = inhibition | Potency
Cc1noc(-c2cn(C3CCN(C(=O)c4ccc(C)s4)C3)nn2)n1 (stereo unspecified) | 30% (inactive) | –
Cc1ccc(CN(C)C(=O)c2cc(COc3ccc(F)cc3Cl)on2)o1 | 20.9% (inactive) | –
CC1=NS(=O)(=O)N(Cc2ccc(F)c(F)c2)C=C1C(=O)O | 15.4% (inactive) | –
CCN1CCN(c2cc(C)c3cc(NC(=O)c4cc(OC)c(OC)c(OC)c4)ccc3n2)CC1 | – | 1.33 µM (active)
CCC(C(=O)NCCn1ccn2nc(-c3ccc(OC)cc3)cc2c1=O)c1ccccc1 (stereo unspecified) | – | 15 µM (active)
CCCc1noc(-c2cccn3c(CNC(=O)c4ccc(OC)cc4C)nnc23)n1 | 5.42% (inactive) | –
O=C1NC(=NC2CCCCC2)C2(CCCN([S+](=O)([O-])c3ccccc3)C2)N1c1cccnc1 (stereo unspecified) | -14.7% (inactive) | –
Cc1ccc(CNC(=O)NCCc2ncc(C)n2Cc2ccc(F)cc2)cc1 | -63.1% (inactive) | –
Cc1ccc(C)c(C(=O)Nc2ccncc2)c1 | 7.54% (inactive) | –
CCCCCNc1nc2sc3c(c2c(=O)n1-c1cccc(Cl)c1)CCN(C)C3 | – | 7.5 µM (active)
CCn1nc(C)c(-c2cc(C(=O)N3CCc4nc5cc(-c6ccccc6)[nH]n5c(=O)c4C3)no2)c1C | -11.4% (inactive) | –
CCCCn1c2c(c(=N)c3c1CCC3)CCC2 | – | 8.41 µM (active)
COC(=O)c1ccc2nc(C[C@@H]3C[C@@H](C(C)C)[C@H](CNC4CCCCC4)C=C3C)[nH]c2c1 | – | 8.41 µM (active)
Cc1oc2ccc(O)c(CN3CCN(Cc4ccccc4)CC3)c2c1C(=O)Nc1cccc(Cl)c1C | – | 0.596 µM (active)
C=CCc1c(C)[nH]c2ccc(C)cc2c1=O | 4.14% (inactive) | –
COc1cccc(CN2CCc3nc(N4CCOCC4)[nH]c(=O)c3CC2)c1OC | 1.69% (inactive) | –
CC(C)CN1C(=O)c2ccccc2C(C(=O)Nc2nccs2)C12CCCC2 (stereo unspecified) | – | 8.41 µM (active)
Cc1cccc(N2CCN(C(=O)CCc3nnc4n(CC(C)C)c(=O)c5ccccc5n34)CC2)c1C | – | 3.35 µM (active)
O=C(c1ccccc1OCC1CCCN(Cc2ccncc2F)C1)N1CCCCC1 (stereo unspecified) | – | 10.6 µM (active)
Cc1ccc(C(=O)N2CCCN(c3cc(-c4ccc(Br)cc4)[nH]n3)CC2)cn1 | -1.03% (inactive) | –
O=C(Cc1ccc(NC(=O)N2CCSc3ncccc32)cc1)NCCc1ccccc1 | 47.8% (inactive) | –

SMILES | activity change, negative = inhibition | Potency
CC(=O)N1CCC(Cc2ncc(C)n2CC2CC2)C1 (stereo unspecified) | 13.1% (inactive) | –
Cn1nc(-c2nncn2CC2CC2)c2c1CCN(C(=O)c1nn(C)c3ccccc13)C2 | -12% (inactive) | –
CCOc1cc(CN2CCCC(N3CCN(c4ccc(F)cc4)CC3)C2)ccc1OC (stereo unspecified) | -9.71% (inactive) | –
COc1cc(SC)ccc1C(=O)Nc1nc2ccccc2[nH]1 | -19.7% (inactive) | –
CCc1noc(-c2cn(C3CCN(C(=O)c4ccc(N(C)C)cc4)CC3)nn2)n1 | -18.2% (inactive) | –
O=C1c2ccccc2C2=Nc3ccccc3SC(c3ccc(Cl)cc3)C12 (stereo unspecified) | – | 2.66 µM (active)
O=C1CN(Cc2ccc(-c3ccccc3)cc2)CCN1c1cc(Cl)ncn1 | 8.44% (inactive) | –
CCN1CCN(Cc2c(O)ccc3c(=O)c(Oc4ccccc4Cl)c(C(F)(F)F)oc23)CC1 | – | 0.596 µM (active)
COc1ccc2nc(C)cc(Nc3ccc(Cl)c(Cl)c3)c2c1 | – | 2.66 µM (active)
CN(C)C[C@H]1C[C@@H](CO)CN(C(=O)c2ccccc2OC(F)(F)C(F)F)C1 | 26.4% (inactive) | –
Cc1cc(C(=O)Nc2cnn(Cc3ccc(Cl)cc3Cl)c2)no1 | – | 9.44 µM (active)
Cc1cc(C(F)(F)F)nn1CC(=O)NCCc1ncc(C)n1CC1CC1 | – | 10.6 µM (active)
c1ccc2c(c1)CNC1(CCN(Cc3cccc4ccccc34)CC1)CO2 | – | 7.5 µM (active)
COc1ccc(-c2cc(-c3cccc(NC(C)=O)c3)cn3cncc23)cn1 | – | 21.7 µM (active)
O=C(NC1CCCN(c2cc(-c3ccccc3)[nH]n2)C1)c1cc(F)ccc1F (stereo unspecified) | -3.71% (inactive) | –
OC(CNCc1cccc(Cl)c1)c1ccccc1 (stereo unspecified) | – | 4.73 µM (active)
CC(C)[C@@H]1CN(S(=O)(=O)c2ccc(Cl)cc2Cl)C[C@H]1N(C)C | – | 6.68 µM (active)
COc1ccc(OC)c(C2Nc3c(C)cc(C)cc3-c3cc(C)nn32)c1 (stereo unspecified) | -26.2% (inactive) | –
O=c1[nH]c(N2CCOCC2)nc2c1CCN(Cc1ccccc1C(F)(F)F)CC2 | – | 4.73 µM (active)
